# Results as given in PubChem BioAssay AID2568 (National Center for Advancing Translational Sciences (NCATS), 2010).
# Records with an inconclusive call do not appear. Activity calls are given as the source filed them. Calls come from the whole dose curve.
# Molecular target: Neuropeptide S receptor (Homo sapiens) (UniProt Q6W5P4)
# Assay: Confirmation Concentration-Response Assay for Antagonists of the Neuropeptide S Receptor: cAMP Signal Transduction, SAR for Probe
# Conditions: CHO-NPSR cells, cAMP TR-FRET, antagonist mode; series mostly up to 47.8 µM; activity change, negative = inhibition: at the top concentration
# Excerpt: NIH Chemical Genomics Center [NCGC] NIH Molecular Libraries Probe Production centers Network [MLPCN] MLPCN Grant: X01-DA026210-01 Assay Submitter (PI): Heilig, Markus Alexander NCGC Assay Overview: Neuropeptide S receptor (NPSR), previously known as GPR154, is a recently de-orphanized G protein coupled receptor. Its endogenous ligand is the 20 amino acids peptide Neuropeptide S (NPS). […] NPS and its receptor are found in various tissues. Specifically they are highly expressed in brain areas that have been implicated in modulation of arousal, stress and anxiety. Central administration of NPS in mice produces an unusual profile of activity by inducing wakefulness and arousal, while at the same time suppressing anxiety. Therefore, NPSR may represent a novel drug target for the treatment of sleep and anxiety disorders. To identify NPSR antagonists, we developed a cell-based cAMP assay. NPS can stimulate the production of cAMP in Chinese hamster ovary cells stably expressing NPS receptor. This change in intracellular cAMP level can be detected by a homogeneous LANCE cAMP assay based on the TR-FRET (time resolved fluorescence resonance energy transfer) between a europium-labeled cAMP tracer complex and a cAMP-specific antibody labeled with Alexa Fluor 647. The europium-labeled cAMP tracer complex is formed by the tight interaction between Biotin-cAMP (b-cAMP) and streptavidin labeled with Europium-W8044 chelate (Eu-SA). Light pulse at 320 nm excites the europium of the cAMP tracer and the energy emitted is transferred to the Alexa molecule bound to the cAMP antibody, generating a TR-FRET signal at 665 nm. Residual energy from the europium will produce a light at 620 nm. The native unlabeled cAMP from cell lysates competes with the europium-cAMP tracer for antibody binding and reversely reduces the emission signal of Alexa by interrupting FRET between the two labeled molecules. Both emission signals from the FRET donor (620 nm) and the acceptor (665 nm) can be detected by a plate reader in the TRF mode. Expression of result in fluorescence ratio (665 nm/620 nm) helps to normalize differences due to cell density and reagent dispensing. This assay was successfully optimized to a 1536-well plate format. Select compounds from the primary screen (AID 1461) were chosen for confirmation based on potency, efficacy, SAR, and activity across other assays in PubChem and at NCGC. Other compounds are analogs of active compounds from the primary screen.
# NCGC Assay Protocol Summary: A Chinese hamster ovary (CHO) cell line stably expressing the NPS receptor (CHO-NPSR) was obtained from Dr. Heilig lab at NIAAA and maintained in F-12 Kaighn's media (Invitrogen, Carlsbad, CA, 21127) supplemented with 10 % FBS, 100 units/ml penicillin, 100 ug/ml streptomycin and 250 ug/ml geneticin at 37C, 5% CO2 in a humidified atmosphere. Before the assay, aliquots of cells were frozen and stored at -135C. The assay was performed in 1536-well format. Data are reported for both the ratio of the two emission wavelengths, and also for the component 'donor' channel, Em2=620. […] IC50 values were determined from concentration-response data modeled with the standard Hill equation. NPS 1536-well assay protocol: (1) Fresh or frozen CHO-NPSR cells were suspended in F-12 Kaighn's media supplemented with 10 % FBS, 100 units/ml penicillin and 100 ug/ml streptomycin. Cells were plated at 4 ul/well (1200 cells) to white, tissue culture treated 1536-well plates, and then cultured at 37C, 5 % CO2 for 16 to 30 hours. (2) Add 23 nl/well of compound in DMSO solution. The final titration for each compound was between 0.6 nM and 46 uM. (3) Add 1 ul of stimulation reagent (1X HBSS buffer, 5 mM HEPES, 0.1% BSA, 500 uM RO-201724 (Sigma-Aldrich, B8279), 1.5% Alexa 647-labeled anti-cAMP antibody (from Perkin Elmer), 100 nM NPS) (4) Incubation at 37C, 5 % CO2 for 60 min. (5) Add 1 ul/well detection reagent. […]
# Neuropeptide S receptor (Homo sapiens), sequence (Q6W5P4 whole entry, looked up): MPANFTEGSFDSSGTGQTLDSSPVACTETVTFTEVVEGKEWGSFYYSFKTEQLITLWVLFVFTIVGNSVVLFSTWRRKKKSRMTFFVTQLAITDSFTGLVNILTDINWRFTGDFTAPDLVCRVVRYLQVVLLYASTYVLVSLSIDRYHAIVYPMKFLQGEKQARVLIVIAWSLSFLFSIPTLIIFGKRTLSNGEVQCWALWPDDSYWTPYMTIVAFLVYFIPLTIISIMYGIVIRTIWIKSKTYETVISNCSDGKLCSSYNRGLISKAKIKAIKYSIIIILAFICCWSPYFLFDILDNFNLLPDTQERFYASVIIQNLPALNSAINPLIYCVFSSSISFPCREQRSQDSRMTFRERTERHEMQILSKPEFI
SMILES,Potency,"activity change, negative = inhibition"
COc1cccc(C2c3c(ncn(-c4cccnc4)c3=N)Oc3ccc4ccccc4c32)c1 (stereo not given),12.2 µM (active),–
Cc1c(P(=S)(c2ccccc2)c2ccccc2)c2ccccc2n1C(=O)Cc1ccccc1,–,-16.5% (inactive)
COc1ccc(C2c3ccccc3Oc3ncn(CCN4CCOCC4)c(=N)c32)cc1OC (stereo not given),6.14 µM (active),–
O=P(c1ccccc1)(c1ccccc1)c1cnc2ccccn12,–,-17.1% (inactive)
Cc1c(P(=S)(c2ccccc2)c2ccccc2)c2ccccc2n1CCc1ccccc1,–,-9.1% (inactive)
O=C1OC(c2ccccc2)(c2ccccc2)N2CCN(C(=O)NCc3ccc(F)cc3)CC12 (stereo not given),1.94 µM (active),–
COc1ccc(C2c3c(nc(Cc4ccccc4)[nH]c3=O)Oc3ccc4ccccc4c32)cc1OC (stereo not given),–,-20.3% (inactive)
COc1cccc(C2c3c(ncn(-c4cccc(Cl)c4)c3=N)Oc3ccc4ccccc4c32)c1 (stereo not given),15.4 µM (active),–
COc1cccc(C2c3c(ncn(-c4ccccc4C)c3=N)Oc3ccc4ccccc4c32)c1 (stereo not given),9.72 µM (active),–
COc1cccc(C2c3c(ncn(-c4ccc5c(c4)OCO5)c3=N)Oc3ccc4ccccc4c32)c1 (stereo not given),6.14 µM (active),–
Cc1c(P(=S)(c2ccccc2)c2ccccc2)c2ccccc2n1CCCc1ccccc1,–,-6.79% (inactive)
COc1ccc(C2c3c(n(Cc4ccccc4)cnc3=N)Oc3ccc4ccccc4c32)cc1OC (stereo not given),48.7 µM (active),–
COc1ccc(C2c3c(N)nc(CCc4ccccc4)nc3Oc3ccc4ccccc4c32)cc1OC (stereo not given),48.7 µM (active),–
COc1cccc(C2c3c(ncn(-c4cccc(C)c4)c3=N)Oc3ccc4ccccc4c32)c1 (stereo not given),12.2 µM (active),–
COc1cccc(C2c3c(ncn(-c4ccc(NC(C)=O)cc4)c3=N)Oc3ccc4ccccc4c32)c1 (stereo not given),19.4 µM (active),–
COc1cccc(C2c3c(ncn(-c4ccc(Br)cc4)c3=N)Oc3ccc4ccccc4c32)c1 (stereo not given),15.4 µM (active),–
COc1cccc(C2c3c(ncn(-c4ccccc4Cl)c3=N)Oc3ccc4ccccc4c32)c1 (stereo not given),12.2 µM (active),–
C[n+]1cc(C(O)(c2ccccc2)c2ccccc2)n2ccccc21,–,-11.9% (inactive)
O=C(NCc1ccccc1)n1cc(P(=S)(c2ccccc2)c2ccccc2)c2ccccc21,–,-17.7% (inactive)
Cc1c(P(=S)(c2ccccc2)c2ccccc2)c2ccccc2n1Cc1ccccc1,–,-21.2% (inactive)

SMILES,Potency,"activity change, negative = inhibition"
COc1cccc(C2c3c(ncn(-c4ccccc4SC)c3=N)Oc3ccc4ccccc4c32)c1 (stereo not given),7.72 µM (active),–
Cc1c(P(=S)(c2ccccc2)c2ccccc2)c2ccccc2n1C(=O)NCc1ccccc1,31.5 µM (active),–
CCOC(=O)c1ccc(-n2cnc3c(c2=N)C(c2cccc(OC)c2)c2c(ccc4ccccc24)O3)cc1 (stereo not given),15.4 µM (active),–
COc1ccc(C2C3=C(N=CN(CCN4CCOCC4)C3N)Oc3ccccc32)cc1OC (stereo not given),–,-10.3% (inactive)
COc1cccc(C2c3c(ncn(-c4ccccc4Br)c3=N)Oc3ccc4ccccc4c32)c1 (stereo not given),12.2 µM (active),–
COc1ccc2c(c1)Oc1ncn(CCN3CCOCC3)c(=N)c1C2c1ccc(OC)c(OC)c1 (stereo not given),19.4 µM (active),–
COc1cccc(C2c3c(ncn(-c4ccc(C(C)(C)C)cc4)c3=N)Oc3ccc4ccccc4c32)c1 (stereo not given),15.4 µM (active),–
COc1cccc(C2c3c(ncn(-c4cccc(Br)c4)c3=N)Oc3ccc4ccccc4c32)c1 (stereo not given),19.4 µM (active),–
COc1cccc(C2c3c(ncn(Cc4cccs4)c3=N)Oc3ccc4ccccc4c32)c1 (stereo not given),19.4 µM (active),–
Cc1c(P(=O)(c2ccccc2)c2ccccc2)c2ccccc2n1C,–,-18.1% (inactive)
COc1cccc(C2c3c(ncn(-c4ccc(C)cc4)c3=N)Oc3ccc4ccccc4c32)c1 (stereo not given),12.2 µM (active),–
Cc1c(P(=S)(c2ccccc2)c2ccccc2)c2ccccc2n1C(=O)NCc1ccc(F)cc1,31.5 µM (active),–
COc1ccc(C2c3c(ncn(CCCc4ccccc4)c3=N)Oc3ccc4ccccc4c32)cc1OC (stereo not given),24.4 µM (active),–
COc1ccc(C2c3c(nc(CCCc4ccccc4)[nH]c3=O)Oc3ccc4ccccc4c32)cc1OC (stereo not given),–,-18.2% (inactive)
COc1ccc(C2c3ccc4ccccc4c3Oc3ncn(CCN4CCOCC4)c(=N)c32)cc1OC (stereo not given),48.7 µM (active),–
COc1cccc(C2c3c(ncn(-c4cccc(F)c4)c3=N)Oc3ccc4ccccc4c32)c1 (stereo not given),3.87 µM (active),–
COc1cccc(C2c3c(ncn(-c4ccccc4-c4ccccc4)c3=N)Oc3ccc4ccccc4c32)c1 (stereo not given),38.7 µM (active),–
COc1cccc(C2c3c(ncn(-c4ccccn4)c3=N)Oc3ccc4ccccc4c32)c1 (stereo not given),30.7 µM (active),–
COc1cccc(C2c3c(ncn(-c4cccc(OC)c4)c3=N)Oc3ccc4ccccc4c32)c1 (stereo not given),9.72 µM (active),–
COc1ccc(C2c3c(nc(CCc4ccccc4)[nH]c3=O)Oc3ccc4ccccc4c32)cc1OC (stereo not given),–,-11.2% (inactive)
